TCR activator = Activators of T cell receptors: qHTS campaign; primary human leukocytes, anti-CD3, IL-2 HTRF, 48 h; Potency, µM (highest dose often 9.22 µM), for inactives: at the top dose activation of IL-2 secretion, actives largely listed as activators; 330,000 tested, under 10 active; AID 504894, 2011; further: % of control where 0% means no effect
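Human primary leukocytes + a-CD3 beads + cpd, 48 hr; IL-2 in supernatant by HTRF (ex 320nm / em 665nm). No co-stimulatory signal supplied.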
IL2 activator = qHTS of IL-2 Activators | IL-2 activation reporter assay, cell-based qHTS; stimulated with anti-CD3/CD4/CD28 beads; in transgenic mouse T cells | activation, % (series mostly up to about 46 µM) | 0.065% of 360,000 active | AID 652025, 2013; in the data active means activation above about 50%; inconclusive means mostly about 30% to 49%; further: 0% is about no effect
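Quantitative HTS in unstimulated transgenic mouse T cells, with memory T cells as non-tolerant control and PMA/ionomycin as tolerance-bypass control. Compound pretreatment lasted 60 minutes before 18 h bead stimulation; EGFP/DsRed fluorescence read.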
p53 reactivator = qHTS assay for re-activators of p53 using a Luc reporter; H1299 p53-A138V BP100-luciferase reporter, luminescence, 24 h; Potency, µM (series often up to 92.2 µM), without a hit: top-dose activity change, positive = activation, actives largely listed as activators; 0.063% of 320,000 active; AID 504706, 2011; further: potency means the concentration at half of the fitted maximal effect; % of control where 0% means no effect; nearly all actives have a fitted effect of over 45% in size
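p53-null H1299 cells stably carrying temperature-sensitive p53-A138V and a BP100-luciferase reporter were pinned with compounds (4-point, 1:5 series) and held 24 hrs at 37 deg C. Luminescence was read 10 min after detection reagent.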
Mito fusion yeast = qHTS Assay for Small Molecule Inhibitors of Mitochondrial Division or Activators of Mitochondrial Fusion. S. cerevisiae fusion-defective mutant growth rescue, CellTiterGlo 48 h. Potency, µM (highest dose often 46.1 µM), without a hit: at the highest dose growth rescue (activation), most hits filed as activators. 0.23% of 320,000 active; further: potency means the concentration at half of the fitted maximal effect; % of control where 0% means no effect; nearly all actives have a fitted effect of over 45% in size
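Yeast fusion mutant, YPEG (non-fermentable carbon), compound, 48 h at 37C non-permissive; CellTiterGlo added, 10 min RT, luminescence read. Rescued growth = division inhibition.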
BRCA1 expr up = qHTS Assay to Identify Small Molecule Activators of BRCA1 Expression. MCF7-BRCA1-FFLuc reporter, luminescence, 48 h; response scale: scaled: vehicle 0%, 10 µM genistein 100%. Potency, µM (doses to about 46.1 µM), for inactives: at the highest dose activation, actives largely listed as activators. 1.1% of 380,000 active; further: potency means the concentration at half of the fitted maximal effect; nearly all actives have a fitted effect of over 80% in size
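MCF7-BRCA1-FFLuc, 2000 cells/well; 2 h attach, 37 °C/5% CO2; compound 48 h; luciferase substrate 15 min; luminescence end-point. Norm. to genistein 10 microM max activation and DMSO; concentration-response curves fitted.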
Numbers without * were called inactive; ? = inconclusive; . = no result shown; ! = repeats disagree; [ ] = another dose, or the depositor's remark. An excerpt weighted towards active compounds, which were near 1.3% of everything screened. Unless noted, the call rests on the fitted dose curve; in most records, active means well fitted curve in the direction sought with a large enough effect; inconclusive means small, poorly fitted or top-dose-only effect, or another doubt; inactive means no such curve, though single readings can be large; an effect the other way counts as inactive or inconclusive.

SMILES	TCR activator	IL2 activator	p53 reactivator	Mito fusion yeast	BRCA1 expr up
CN(C)c1ccc(/C=C/c2ccccn2)cc1	.	.	.	.	-41.3%
CCc1ccccc1NC(=O)/C(C#N)=C/c1ccc(Sc2ccccc2)o1	-7.0%[46.1 µM]	0.3	3.6%	11.2µM*	-24.1%
COCCNc1cc(N)c([N+](=O)[O-])cc1[N+](=O)[O-]	1.5%[46.1 µM]	-1.8	-12.5%	4.0%	-19.7%
O=C(Nc1ccc2c(c1)OCCO2)c1ccc(Cl)c(Cl)c1	-5.7%	-3.6	15.7%	-1.8%	12.6µM*
C/C(=N/Nc1ccccc1C(=O)O)c1cccs1	.	-0.4	14.5%	-1.5%	10µM*
Nc1c(C(=O)NCc2ccco2)nnn1-c1ccccc1	-7.6%	-4.1	4.5%	3.5%	12.6µM*
Cc1ccc(N2C(=O)c3ccccc3C2Nc2ccc(S(=O)(=O)N3CCCCC3)cc2)nc1 (stereo not given)	4.2%	-2.9	1.7%	1.2%	-7.3%
NCCCN(Cc1ccc(Cl)c(Cl)c1)c1ccccn1	.	.	.	.	-54.2%
O=[N+]([O-])c1ccc2c(c1)C=C/C2=C\c1ccccc1	.	.	.	.	2.4%
CC(C)(C)c1ccc(NC(=O)CC2(C(F)(F)F)OCCO2)cc1	1.4%	2.1	?	0.7%	3.55µM*
COc1cccc2ccc(/C=C/c3ccc4c(c3)OCO4)nc12	.	.	.	.	3.55µM*
CC(C)c1ccc2oc(-c3ccc(Cl)c(NC(=O)c4cccs4)c3)nc2c1	.	.	.	.	-47.6%
CCc1c(-c2cccc(Cl)c2)ncn1Cc1cccc(-c2ccccc2)c1	.	-0.3	.	.	.
O=C(Nc1ncccc1Cl)c1ccc2c(c1)OCCO2	1.4%	0.1	14.9%	-6.8%	8.91µM*
COc1cccc(-c2nnc(NC(=O)c3ccco3)s2)c1	4.8%	0.6	17.7%	-2.6%	6.31µM*
CSc1ccccc1OCc1cc(C(=O)N(C)C(C)c2ccccn2)no1 (stereo not given)	-6.7%	-2.5	-9.8%	-1.6%	-1.9%
O/N=C/c1ccccc1OCc1ccc(Cl)cc1	3.5%	-2.4	9.1%	1.0%	11.2µM*
C/C(=N\NC(=O)c1ccc2c(c1)OCO2)c1ccc(C(=O)O)s1	-15.9%	-1.1	10.1%	1.6%	48.2%
Cc1c(C2(c3cc(C(C)C)c(O)c(Br)c3C)OS(=O)(=O)c3ccccc32)cc(C(C)C)c(O)c1Br	.	.	.	.	4.6%
CSc1c(C#N)c(N)nc2sc(C(=O)c3ccccc3)c(N)c12	-2.3%	275.0*	-2.2%	-10.8%	6.4%
CCCc1cc(C(=O)Nc2ccc(F)c(Cl)c2)no1	-1.5%	0.5	24.9%	10.5%	11.2µM*
CC(=O)c1ccc(N2Cc3ccccc3C2=NC(=O)c2cccs2)cc1	-1.5%[46.1 µM]	-0.5	60.2%	-4.4%	?
CCCc1cc(C(=O)Nc2cccc(Cl)c2)no1	4.1%	-2.0	5.9%	3.5%	?
Cc1ccc(Nc2ccc(C(=O)O)cc2[N+](=O)[O-])cc1	5.9%	-4.7	-0.1%	?	14.8%
Cc1ccc(OCc2csc(N)n2)cc1	-0.3%	0.3	9.1%	-0.2%	5.01µM*
SMILES	TCR activator	IL2 activator	p53 reactivator	Mito fusion yeast	BRCA1 expr up
CN(C(=O)CSc1ncnc2sccc12)C1CCCCC1	-0.8%	-2.8	?	4.8%	3.98µM*
COc1ccc2c(c1)CC/C(=C/c1ccco1)C2=O	1.9%[46.1 µM]	-5.7	?	0.1%	3.55µM*
Cc1ccccc1NC(=O)c1nc(S(=O)(=O)Cc2ccccc2F)ncc1Cl	.	.	.	.	0.0%
CC1(C)Nc2cccc3c(N=Nc4ccc(N=Nc5ccccc5)c5ccccc45)ccc(c23)N1	.	.	.	.	-63.8%
CCc1ccc2c(-c3cccc(Cl)c3)nc(=O)n(CC)c2n1	.	.	.	11.6µM*	.
Cc1ccc(/C=N/NC(=O)c2ccc3ccccc3c2)s1	1.9%	-0.4	4.3%	-0.3%	36.1%
O=c1cccccc1NN=C1CCCCC1	2.5%	-0.1	?	4.6%	14.1%
Fc1ccccc1CSc1nc2ncc(Br)cc2[nH]1	-1.4%	0.4	15.6%	7.4%	11.2µM*
COC(=O)CSc1nc2cc(C)ccc2cc1C#N	-7.9%	103.3*	.	-3.5%	?
CCCCSc1ncc(C(=O)OCC)c(N)n1	-0.7%[46.1 µM]	0.4	?	3.6%	3.55µM*
Nc1c(C(=O)Nc2ccccc2)sc2nc(N3CCOCC3)c3c(c12)CCCC3	.	-3.8	.	.	12.6µM*
CCN(CC)Cc1c(O)ccc2cc(-c3nc4ccccc4n3C)c(=O)oc12	-18.7%	-4.7	5.0%	-5.1%	11.2µM*
O=C(O)c1cc(C(=O)O)cc(-c2ccc(/C=c3/sc4nc5ccccc5n4c3=O)o2)c1	3.4%	5.2	2.2%	-0.8%	6.8%
CC(C)CC(=O)N(c1nnc(-c2cccnc2)s1)C1CCCC1	4.3%	-1.5	.	-0.4%	-2.4%
COc1ccc(S(=O)(=O)N2CCC(C(N)=O)(N3CCCCC3)CC2)cc1	-12.9%	1.8	0.5%	1.0%	-26.9%
Cc1cc(O)ccc1Nc1cc(-c2cccc(N(C)C)c2)ncn1	.	0.1	.	.	5.62µM*
Clc1ccc(-c2cnnc(-c3ccccn3)n2)cc1	3.5%	0.7	?	.	?
CC(=O)Nc1ccc(S(=O)(=O)N2CCN(c3ccc(C)c(C)c3)CC2)cc1	.	.	.	.	0.0%
Cn1c(-c2ccc(N)cc2)nc2ccccc21	-6.1%	-0.4	?	-7.2%	96.0%
NC(=O)C1CCN(c2nc(-c3cc4ccccc4o3)cs2)CC1	2.0%	-2.8	-1.6%	-32.6%	11.2µM*
COCCNC(=O)c1cc2cc3ccc(OC)cc3nc2o1	0.5%	-1.6	5.9%	-1.4%	?
Cc1cccc(-n2nnnc2SCC(=O)NCC2CCCO2)c1 (stereo not given)	-18.3%	-1.3	-7.7%	17.8µM*	4.8%
N/C(CS(=O)(=O)c1ccccc1)=N\OC(=O)c1ccc(F)cc1	5.9%	-1.7	?	5.7%	11.2µM*
O=C(Nc1ccc2c(c1)OCO2)c1ccc(=O)[nH]n1	1.3%	-0.6	11.2%	2.3%	11.2µM*
Cc1ccc(NC2=C(Cl)C(=O)c3ccccc3C2=O)cc1	0.5%[46.1 µM]	-0.3	5.01µM*	0.3%	-64.4%
O=c1c2cc([N+](=O)[O-])ccc2sn1-c1ccccc1	.	-3.0	.	.	?

Screening data (PubChem BioAssay)
